# ChEMBL document CHEMBL3988442, “University of Dundee, Small-Polar-MMV Screening Library” (2021)
# Out of some 48,000 compounds screened, about 13,000 (27%) showed an effect of 50% or more. Some of the results follow.
# System: Wolbachia pipientis
# Experiment: Anti-Wolbachia Cell-Based Screen
# Type: functional
# Set-up: scale not given: in the data most compounds retested in dose-response had high values
# Conditions: 5 µM
row,Structure (SMILES),Percent Effect
1,COc1ccc(CN(Cc2cncn2C)CC2CCCO2)cc1OC.O=C(O)CC(O)(CC(=O)O)C(=O)O (centres undefined),-10.71%
2,CCCc1nnc(N2CCN(C3CCCC3)CC2)o1,-0.2431%
3,CN(CCc1ccccc1)Cc1cc(C(=O)N2CCN(C)C(=O)C2)no1,103.8%
4,CCS(=O)(=O)N1CCC2(CC1)COC(COc1cccnc1)C2.O=C(O)C(F)(F)F (centres undefined),0.5823%
5,COc1ncc(-c2cc(NCCN(C)C)nc3[nH]ccc23)c(OC)n1,-3.716%
6,COc1ccc(-c2n[nH]cc2CN(C)Cc2nccn2C)c(F)c1,-1.077%
7,Cn1ccc(NC2CCN(C3CC3)C2=O)n1 (centres undefined),-4.974%
8,CCN1CCn2c(C)cnc2C12CCN(C(=O)c1ccc(Cl)cc1)CC2.O=C(O)C(F)(F)F,-23.96%
9,CN1C(=O)CCCC12CCCN(C(=O)c1cc(F)cc(F)c1)C2 (centres undefined),108.3%
10,CC[C@H](C)Nc1ncc(-c2ccn(C3CCN(C(C)=O)CC3)n2)cn1,95.97%
11,COc1ccc(C2OC(COc3ccc(C)cc3)=NN2C(C)=O)cc1 (centres undefined),120.9%
12,CCCNC(=O)C[S+]([O-])Cc1csc(C2CCCCC2)n1 (centres undefined),9.015%
13,Cc1noc(C(C)C)c1C(=O)NCc1ccc2c(c1)OCCO2,83.78%
14,Cc1nc(C2CCCN2CCc2ccccn2)no1 (centres undefined),0.4664%
15,CC(C)n1ccnc1C1CCN(Cc2ccc(Cl)s2)CC1,-8.213%
16,CN(CCO)C(=O)Nc1ccn(-c2cccc(C(F)(F)F)c2)n1,-1.058%
17,CS(=O)(=O)NCc1cc2n(n1)CCCN(Cc1cc3ccccc3o1)C2,0.8182%
18,CCS(=O)(=O)N1CCc2cc(C(=O)N(C)C)c(NCC3CC3)nc2CC1,112.1%
19,CC(C)CC(C(=O)N1CCCSCC1)N1CCCCC1=O (centres undefined),-10.63%
20,Cc1cc(=O)[nH]c(=O)n1COCc1ccccc1,71.08%
21,Cn1cc(CN2CCC(c3[nH]ncc3S(C)(=O)=O)C2)cn1 (centres undefined),89.03%
22,O=C(NC1CC1)c1ccnc(N2CCOC(c3ccc(Cl)c(Cl)c3)C2)c1 (centres undefined),-23.24%
23,CC(C)Oc1cccc(CC(=O)NC2CCN(CC(N)=O)CC2)c1,-2.756%
24,Cc1cccc2[nH]c(C3CCCN(Cc4ccc(CO)o4)C3)nc12 (centres undefined),-5.911%
25,Cc1ccc(-c2ccnc(NC(C)c3c(C)n[nH]c3C)n2)c(C)n1 (centres undefined),5.666%

row,Structure (SMILES),Percent Effect
1,CO[C@@H]1CC[C@@H](NC(=O)c2ccc(OCCN3CCCC3)cc2)[C@H]1O,109.4%
2,O=C(O)C(F)(F)F.O=C(O)C(F)(F)F.O=c1ccc2c(n1Cc1cccnc1)CCN(C1CCOC1)CC2 (centres undefined),2.129%
3,O=C(NCC1CC1)C1CN(C(=O)c2cnccn2)CC12CCOCC2 (centres undefined),-1.801%
4,CC(C)CC(=O)N1CCN(C(=O)N(C)C)CC2(CC(=O)N(C)C2)C1 (centres undefined),-13.83%
5,O=C1CCN(C(=O)NCCCc2ccc(Cl)cc2Cl)CCN1,108.4%
6,CNC(=O)NC(=O)CN1CCCC(Cc2ccccc2OC)C1 (centres undefined),-10.54%
7,NC1(CN2CCCCC2)CCCCC1,100.8%
8,Cn1cc2ncn(CCCOc3cccnc3)c(=O)c2n1,-2.569%
9,NCC1Cc2cc(F)cc(-c3cnccn3)c2O1 (centres undefined),-7.505%
10,CC(=O)Nc1ncc(S(=O)(=O)N2CCC(C)CC2)s1,-4.256%
11,COC(=O)C(CCSC)NC(=O)Cc1c(C)nn(-c2ccccc2)c1C (centres undefined),-1.135%
12,Cc1ccc(N2CCCC(NCC(=O)NC3CCOCC3)C2)nn1 (centres undefined),0.2085%
13,CCOC[C@@H]1CC[C@H]2[C@H](CCN2S(=O)(=O)Cc2ccccc2)O1,-7.135%
14,Cc1nc(C)n(CC2CCCN2CC(=O)NCCc2ccccc2)n1 (centres undefined),5.202%
15,Cc1ccc(C(=O)NCC(O)c2cnn(C)c2)c(Br)c1 (centres undefined),99.45%
16,COc1cc(N2CCC3(CCN(Cc4nccs4)CC3)C2)ncn1.O=C(O)C(F)(F)F,189%
17,CC(=O)N1CCc2ncn(C)c2C1C(=O)N1CCCC1.O=C(O)C(F)(F)F (centres undefined),-4.032%
18,COc1c(C)cc(C(C(=O)O)N(C)Cc2ccn[nH]2)cc1C (centres undefined),-0.04634%
19,CCOC[C@]12COC[C@H]1CN(Cc1ccc(F)c(F)c1)C2.O=C(O)C(F)(F)F,108.4%
20,CNC(=O)N1CCC2(COCc3c(C)nc(NCc4ccco4)nc32)C1 (centres undefined),-16.5%
21,Cc1nsc(NC(=O)N2CCN(Cc3ccc(F)cc3)C(=O)C2)n1,3.543%
22,COc1ccccc1OCCCN1CCNC1=O,93.18%
23,Clc1ccccc1-c1nnc(CN2CCCC2Cn2cncn2)o1 (centres undefined),104.1%
24,COCCC(=O)N1CCC(Nc2ncc(Cl)cn2)CC1,-4.765%
25,O=C(O)C(F)(F)F.O=C(c1cscn1)N1CCc2ncc(CN3CCCC3)n2CC1,-30.66%

row,Structure (SMILES),Percent Effect
1,O=C(CCc1ccccc1)N1CCCC(c2n[nH]c3nccnc23)C1 (centres undefined),111%
2,CC(C)c1nnc(NC(=O)c2cccc(OCC(F)(F)F)n2)[nH]1,-13.63%
3,Cc1cc(-c2nn(C)c(Cl)c2CN2Cc3ccccc3C(O)C2)no1 (centres undefined),9.326%
4,CC(C)N1[C@H](Cn2cncn2)C[C@@H]2CN(Cc3ccsc3)CC[C@@H]21.O=C(O)C(F)(F)F,4.812%
5,CCOCC1CN(Cc2ccoc2)Cc2nn(CC3CC3)cc21.O=C(O)C(F)(F)F (centres undefined),-8.348%
6,COc1nn(C)cc1C(=O)N1CCC(c2nnc(-c3ccsc3)o2)CC1,120.9%
7,Cc1nc(NC(C)C)nc2c1CN(Cc1nccn1C)CC2,3.247%
8,Br.Cc1ccc(OCCSC2=NCCN2)cc1,1.775%
9,CC(C)c1ccc(S(=O)(=O)N2CCCC3(CCCN3S(C)(=O)=O)C2)cc1 (centres undefined),108.3%
10,CCO[C@@H]1CCN(C(=O)c2ccnnc2)[C@@H]1Cc1cnn(C)c1,-9.757%
11,CN(C)C(=O)CS(=O)(=O)Cc1cc(Cl)c2c(c1)OCCO2,128.9%
12,O=C(NCc1ccc(F)cc1)NCC1(N2CCOCC2)CCSC1 (centres undefined),-10.73%
13,Cn1ncnc1NS(=O)(=O)c1ccc(F)cc1,-13.8%
14,CN1CCCN(c2nccc(-c3c[nH]c4ccc(Br)cc34)n2)CC1,88.95%
15,Cc1nc2cc(C(=O)N3C[C@@H](C(=O)O)[C@H](c4ccncc4)C3)ccc2[nH]1,-0.783%
16,COc1ccsc1C(=O)N1CCCC(n2nc(C)nc2C)C1 (centres undefined),-12.01%
17,CCN(CC)S(=O)(=O)N1C[C@@H]2CC[C@H](C1)N(Cc1cscn1)C2=O,-30.66%
18,COCCNC(=O)Cn1c(C)cc2nc(SC)n(CC(C)C)c(=O)c21,0.09267%
19,CCCS(=O)(=O)NCc1cccnc1Oc1ccc(C)c(F)c1F,-1.189%
20,Cc1ccc2nc(CN3CCCCC3CCn3cccn3)cn2c1 (centres undefined),89.18%
21,COc1ccc(COCC(O)CNC(=O)c2cnc(C)cn2)cc1 (centres undefined),4.456%
22,COc1ccc(S(=O)(=O)Nc2cnc(N(C)C)nc2)cc1,87.85%
23,CC(C)CN1CCC2(CCN(CC3CC3)CC2)C1=O.O=C(O)C(F)(F)F,3.548%
24,Cc1cccc(-n2cc(C(=O)N3CCCC(n4ccnc4)C3)nn2)c1 (centres undefined),7.382%
25,CC1COCCN1Cc1nc(-c2ccsc2)no1 (centres undefined),130%

row,Structure (SMILES),Percent Effect
1,CC(C)NC(=O)[C@@H]1CCO[C@@H]2CCN(c3ncccn3)C[C@@H]21.O=C(O)C(F)(F)F,-3.581%
2,Cc1ccnc(N2CCN(C[C@]3(O)CCCN4CCCC[C@@H]43)CC2)c1,-8.166%
3,COCCN1CCC(CNC(=O)C2(c3cc(C)cc(C)c3)CCC2)C1 (centres undefined),8.369%
4,CC(C)Nc1ccnc(-c2ccnc3c2ccn3C)n1,-57.68%
5,CCc1ccc(C2COCCN2C(=O)Nc2ccc(C#N)cc2)o1 (centres undefined),-6.805%
6,Cc1ncc(C(=O)NCCNc2ncnc3sccc23)s1,-47.31%
7,CCCNC(=O)c1ccc(S(=O)(=O)NCC2(O)CCCNC2)cc1 (centres undefined),-4.599%
8,N[C@H]1CN(C(=O)c2ccc(Cl)cc2O)C[C@@H]1C1CC1,-2.238%
9,COc1ccc2c(c1)CN(Cc1ccco1)C(=O)CCN2,81.17%
10,CCn1cc2c(n1)C(COC)CN(C(=O)COc1ccccc1C)C2 (centres undefined),-8.136%
11,CN(CCO)CC1COCCN1C(=O)C1(c2cccs2)CCCC1.O=CO (centres undefined),2.363%
12,Cc1cnc(N2C[C@@H]3[C@@H](C(=O)NCC(C)C)CCS(=O)(=O)[C@@H]3C2)nc1,-2.009%
13,CN(CC1CCOC1)c1ccc(Br)cn1 (centres undefined),73.32%
14,CCOc1cc(C(=O)N2CC=C(c3ccc(O)cc3)CC2)ccn1,-12.82%
15,CN(CC1CCCCO1)c1nc2c(cc1C(N)=O)CCC2 (centres undefined),-5.698%
16,CN(C)C(C(=O)N1CCN(CC(F)(F)F)CC1)c1ccccc1F (centres undefined),-7.118%
17,Cc1cnc(N2C[C@@H]3CCN(CC4CC4)C(=O)[C@H]3C2)nc1,4.769%
18,O=C(c1ccco1)N(c1ccc(F)cn1)C1CCOCC1,7.992%
19,CC(C)CN1CCC(NC(=O)N(C)Cc2csc3ccccc23)CC1,14.6%
20,COCCN1CCN(Cc2ccc(Cl)cc2)[C@H]2CS(=O)(=O)C[C@H]21,3.262%
21,CCS(=O)(=O)N1CCc2cc(C(=O)NC)c(NCC(C)C)nc2CC1,-9.983%
22,CCN1Cc2c(C(=O)NCC3CC3)ncn2-c2ccccc2S1(=O)=O,19.38%
23,Cc1ccccc1NC1CCN(C(=O)CCc2ccco2)CC1,99.83%
24,Cc1cc(N(C)Cc2snnc2C)nc(-c2cccnc2)n1,5.151%
